Measured values reported in PubChem BioAssay AID686979 (National Center for Advancing Translational Sciences (NCATS), 2013).
Among all 420,000 compounds or so, about 50,000 (12%) were called active. Roughly 26% stayed inconclusive and do not appear here. The call rests on the fitted dose curve; in most records, active means well fitted inhibition curve with a large enough effect; inconclusive means small, poorly fitted or top-dose-only effect; inactive means flat fitted curve, though single readings scatter. The full list was thinned out, with actives kept by preference.

assay: qHTS for Inhibitors of human tyrosyl-DNA phosphodiesterase 1 (TDP1): qHTS in cells in presence of CPT; settings: chicken DT40 Tdp1-/-;hTDP1 cells + 20 nM CPT, ATP luminescence, 48 h; series mostly up to 46.2 µM; activity change, negative = growth inhibition: at the top concentration; further: nearly all actives have a fitted effect of over 55% in size
How it was run: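 Chicken DT40 Tdp1-/- cells stably complemented with human TDP1 were seeded at 400 cells/well in medium containing 20 nM camptothecin, exposed to pin-transferred compounds, and grown at 37 °C for at least 48 hr. Viability was read as ATP luminescence.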
On the % scale 0 is the no-effect control and ±100 the full control effect; potency means the concentration at half of the fitted maximal effect.

SMILES | activity change, negative = growth inhibition | Potency
Cc1ccc2nc(C)c3c(c2c1)N(c1ccccc1)CC3 |  | 11.6 µM (active)
CCOc1ccccc1-c1nc(CN2CCC(C(=O)N3CCOCC3)CC2)c(C)o1 | 3.81% (inactive) | 
COCCNC(=O)C1(C)CCCN(Cc2cccc(F)c2)C1 (configuration not stated) | -22.2% (inactive) | 
CN1C[C@@H](CO)O[C@@H](n2cnc3c(N4CCN(CCO)CC4)ncnc32)C1 | -0.685% (inactive) | 
C#Cc1ccc([C@@H]2C=C(C(=O)O)O[C@H](OCCCCO)C2)cc1 | -6.55% (inactive) | 
Cc1ccc(C(=O)NCC(c2cccs2)N(C)C)cc1S(=O)(=O)N1CCOCC1 (configuration not stated) | -21.4% (inactive) | 
CC(C)OC(=O)c1ccc(COc2ccc3ccc(=O)oc3c2)o1 | 2.4% (inactive) | 
O=C(Cn1c(=O)n(-c2ccc(F)cc2)c(=O)c2sc3ccccc3c21)NC1CCCC1 | -6.01% (inactive) | 
Cc1ccccc1OCC(=O)Nc1nc(C)c(C(=O)N(C)C)s1 | -13.6% (inactive) | 
Oc1[nH]c2ccccc2c1N=Nc1c(F)c(F)c(F)c(F)c1F |  | 8.2 µM (active)
CCOc1ccc(Cn2nnc(C(=O)NCc3ccccc3)c2N)cc1 | 25% (inactive) | 
CCn1c(C)c(C)c2cc(C(=O)NCCc3cc(OC)ccc3OC)ccc21 |  | 20.6 µM (active)
COc1ccccc1N1CCC(N2CCN(CC(C)(C)C)C(CCO)C2)CC1 (configuration not stated) | -28.9% (inactive) | 
Cc1nnc(C(=O)NC(C)(C)c2nc(C(=O)NCc3ccc(F)cc3)c(O)c(=O)n2C)o1 | -17.6% (inactive) | 
Cc1ccc(S(=O)(=O)N/N=C(\c2ccccc2)C2CC2)cc1 | -15.3% (inactive) | 
N#Cc1c(-c2ccccc2)nc(SCc2ccc([N+](=O)[O-])cc2)[nH]c1=O | -20% (inactive) | 
O=C(COC(=O)c1ccc(O)cc1O)NNC(=O)c1cccs1 | 2.24% (inactive) | 
O=C1C2C3C=CC(C3)C2C(=O)N1c1ncc([N+](=O)[O-])s1 (configuration not stated) | 23.9% (inactive) | 
O=C(OCC(=O)N1CCCC1=O)c1cc(S(=O)(=O)N2CCOCC2)ccc1Cl | 3.27% (inactive) | 
COc1cccc(N2C(=O)CC(N3CCc4ccccc4C3)C2=O)c1 (configuration not stated) | -2.6% (inactive) | 
Cc1ccc(C)c(N2CCN(C(=O)Cc3c(C(=O)O)c(C)cn3C)CC2)c1 | -19.6% (inactive) | 
COc1ccc(/C=C/C(=O)c2cc(Br)ccc(=O)c2O)cc1 |  | 14.6 µM (active)

SMILES | activity change, negative = growth inhibition | Potency
Cn1ccnc1SCC(=O)Nc1ccc2c(c1)OCCO2 | 15% (inactive) | 
CCOC(=O)N1CCN(C(=O)c2cc3c(-c4ccc(Cl)cc4)nn(C)c3s2)CC1 |  | 16.4 µM (active)
C[C@@H]1O[C@@H](OC[C@H]2O[C@@H](Oc3c(-c4ccc(O)cc4)oc4cc(O)cc(O)c4c3=O)[C@H](O)[C@@H](O)[C@@H]2O)[C@H](O)[C@H](O)[C@H]1O | 12.2% (inactive) | 
COc1cc2[nH]c(=S)n(Cc3ccc(F)cc3)c(=O)c2cc1OC | -26.5% (inactive) | 
COc1cc(OC)nc(NC(=O)CCl)n1 |  | 14.6 µM (active)
Cc1cc(C)c(-c2c(O)c3ccccc3n(C)c2=O)c(C)c1 | -4.71% (inactive) | 
C[C@H]1CN([C@@H](C)CO)C(=O)CCCn2cc(nn2)CO[C@@H]1CN(C)S(=O)(=O)c1ccccc1C#N | 0.957% (inactive) | 
CCc1noc(C)c1C(=O)NNC(=O)c1ccc(F)cc1 | -18.6% (inactive) | 
COC(=O)c1ccc(NC(=O)c2cc(Cl)ccc2OC)cc1 | -24.8% (inactive) | 
CCSC1=NCCN1C(=O)c1ccc(S(=O)(=O)N(CC)CC)cc1 | 9.95% (inactive) | 
O=C(CCNC(=O)c1ccccc1)NN=Cc1ccc(Br)o1 | 0.385% (inactive) | 
COc1ccc(C(CNC(=O)c2cc3c(s2)CCCC3)N2CCOCC2)cc1 (configuration not stated) | -14.5% (inactive) | 
Cc1ccc(S(=O)(=O)NCC2CCC(C(=O)N3CCOCC3)CC2)cc1 (configuration not stated) | 11.6% (inactive) | 
CSC(=S)N/N=C/c1c[nH]c2ccccc12 |  | 0.651 µM (active)
CC(C)c1ccc(CC(=O)N2CCC2(C)C(=O)NS(=O)(=O)c2ccc(C(C)(C)C)cc2)cc1 (configuration not stated) | -11.2% (inactive) | 
O=C(O)CSc1nnc(-c2ccc3c(c2)OCO3)n1-c1ccccc1 | 0.195% (inactive) | 
CCC(=O)Nc1ccc(C)cc1-c1nc2ccccc2n(Cc2ccccc2)c1=O | -11.9% (inactive) | 
O=C(Nc1ccc([N+](=O)[O-])cc1)OCCc1ccccn1 | -1.97% (inactive) | 
CCOc1ccc2nc(N(CCN(C)C)C(=O)c3ccc4ccccc4c3)sc2c1 | -27.2% (inactive) | 
COc1ccc(OCCC(=O)c2ccc(OC)cc2)cc1 |  | 2.59 µM (active)
CCCOCC(O)CC(CC)C(=O)NNC(=S)Nc1ccccc1 (configuration not stated) | 0.982% (inactive) | 
COc1cccc(CC(=O)Nc2nc(-c3ccc(OC)c(OC)c3)cs2)c1 | -62.3% (inactive) | 

SMILES | activity change, negative = growth inhibition | Potency
COc1ccc(N2CCN(C(=O)CCNC(=O)c3ccc(Br)cc3)CC2)cc1 | -25% (inactive) | 
CC(=O)C(CC(=O)N1CCCC1)C(=O)Nc1ccc(Cl)cc1 (configuration not stated) | -3.12% (inactive) | 
O=C(NNc1c2ccccc2nc2ccccc12)c1cc2ccccc2cc1O |  | 23.1 µM (active)
COc1ccccc1NC(=O)C1CCCN(c2cc(C)nc3ncnn23)C1 (configuration not stated) | -28.8% (inactive) | 
CN(CC(=O)Nc1c(Cl)cccc1Cl)C(=O)CC1OC(=O)c2ccccc21 (configuration not stated) | 14.5% (inactive) | 
CCc1ccc(CNC(=O)C2CCN(c3nn4cc(-c5ccc(F)cc5)nc4s3)CC2)cc1 | -23% (inactive) | 
Cc1cc(C)c2nc(N3CCC(C(=O)NCCN4CCOCC4)CC3)sc2c1 | -15.1% (inactive) | 
CCc1ccc(NC(=O)c2sc3nc4c(cc3c2N)CN(CC)CC4)cc1 |  | 23.1 µM (active)
Oc1ccc(Cl)cc1/C=N/c1nc2ccccc2[nH]1 | -17.6% (inactive) | 
Cc1csc(NC(=S)Nc2cccc(Cl)c2)n1 |  | 1.64 µM (active)
COc1ccc(C(=O)O/N=C(\N)c2ccccn2)cc1[N+](=O)[O-] | -27.8% (inactive) | 
CCOC(=O)CCCNC(=O)CN1C(=O)NC(CCc2ccccc2)C1=O (configuration not stated) | 5.72% (inactive) | 
CCOC(=O)c1c(NC(=O)/C(C#N)=C/c2ccccc2)sc2c1CCC2 | -3.28% (inactive) | 
CCOCc1nnc(NC(=O)CCS(=O)(=O)Cc2ccccc2)s1 |  | 9.2 µM (active)
CCCN(CCC)C(=S)Nc1cc(C(=O)OC)ccc1C(=O)OC |  | 18.4 µM (active)
Cc1cc2c(C)nc(N/N=C/c3ccccc3)nc2o1 | 0.913% (inactive) | 
COc1ccc(C(=O)N2CCC3(CCCN(C(c4ccccc4)c4ccccc4)C3)CC2)cc1 | 21% (inactive) | 
COc1ccc(C(CC(=O)Nc2ccc(C)cc2)NC(=O)C(F)(F)F)cc1 (configuration not stated) | 3.04% (inactive) | 
COc1cc(C(=O)NC(=S)NCc2ccco2)cc(OC)c1OC |  | 18.4 µM (active)
COc1ccc(C2c3c(C)nn(-c4ccccc4)c3NC(=O)N2c2ccccc2)cc1 (configuration not stated) | -0.19% (inactive) | 
COc1cccc(CNc2nc(NCc3cccs3)nc3ccsc23)c1 |  | 23.1 µM (active)
COc1cc(C)c(CN2CCc3nnc(C(C)NC(=O)c4cccnc4)n3CC2)cc1C (configuration not stated) | -20.5% (inactive) | 

SMILES | activity change, negative = growth inhibition | Potency
CC1CCc2c(sc3nc4n(c(=O)c23)CCS4)C1 (configuration not stated) | -28.3% (inactive) | 
Cc1ccc2nsnc2c1NC(=O)c1ccccc1[N+](=O)[O-] | -0.576% (inactive) | 
O=C(c1cc(COc2ccc(F)cc2F)on1)N1CCOCC1 | 8.14% (inactive) | 
CN(C(=O)CC1C(=O)NCCN1Cc1ccc2ccccc2c1)C1CCOCC1 (configuration not stated) | 5.07% (inactive) | 
Cc1ccc(CN2CCN(c3ccccc3Cl)CC2)o1 | -0.0371% (inactive) | 
O=C(COC(=O)c1ccco1)Nc1ccc(Cl)cn1 | -20.4% (inactive) | 
O=C(C1CCCN(S(=O)(=O)c2ccccc2)C1)N1CCN(c2ccc(F)cc2)CC1 (configuration not stated) |  | 11.6 µM (active)
O=C(COc1ccc(S(=O)(=O)N2CCOCC2)cc1Cl)N1CCOCC1 | 1.63% (inactive) | 
CCN(CC)C(=O)c1sc(NC(=O)c2ccco2)c(C#N)c1C | -16.7% (inactive) | 
Cc1cc(NC(=O)COc2ccccc2C#N)no1 | -26.9% (inactive) | 
CCn1ccnc1CN1CCCC(C(=O)c2ccc3c4c(cccc24)CC3)C1 (configuration not stated) |  | 7.31 µM (active)
Cc1ccc(-n2nc3c(=O)n(C(C)C(=O)NCc4ccc5c(c4)OCO5)nc(C)c3c2C)cc1 (configuration not stated) |  | 18.4 µM (active)
CC(=O)NC(Cc1c[nH]c2ccccc12)C(=O)O (configuration not stated) | -3.87% (inactive) | 
Cc1ccc(-c2nnc(Nc3ccc(C(=O)N(C)C)cc3)c3ccccc23)cc1S(N)(=O)=O | -0.81% (inactive) | 
Cc1c(C)n2c(SCC(=O)NC3CCCC3)nnc2[nH]c1=O | 13.3% (inactive) | 
O=C(CN1CCCCCC1)Nc1c(Cl)cc(Cl)cc1Cl | -25.1% (inactive) | 
Cc1cc(O)c(C2(O)C(=O)Nc3ccccc32)cc1C (configuration not stated) | 5.24% (inactive) | 
CCC(CO)Oc1cc(NC(=O)c2cccc(F)c2)c2ncn(C(C)C)c2c1 (configuration not stated) | -26.9% (inactive) | 
Cc1ccc(NC(=O)CCCn2c(=O)c3cccn3c3ccccc32)cc1Cl | -24.8% (inactive) | 
CCCNC(=O)C1(C)CCN1C(=O)C1(c2ccccc2)CC1 (configuration not stated) | 0.157% (inactive) | 
CCOc1ccc(C(CC(=O)O)n2cnnn2)cc1OC (configuration not stated) | 1.9% (inactive) | 
CCCCC(=O)Nc1c2c(nn1-c1ccc([N+](=O)[O-])cc1)CS(=O)(=O)C2 | 1.47% (inactive) | 

SMILES | activity change, negative = growth inhibition | Potency
COc1ccc(-n2ncc3c(SCC(=O)NNC(C)=O)ncnc32)cc1 | 5.07% (inactive) | 
CCOC(=O)N1CCN(C(=O)c2ccc3nc4cc(Cl)ccc4c(=O)n3c2)CC1 | -27.5% (inactive) | 
CSc1nnc(C2CCCN(CC(=O)Nc3ccccc3N3CCOCC3)C2)n1C(C)C (configuration not stated) | -20% (inactive) | 
CC(C)C(=O)NCC(c1cccs1)S(=O)(=O)c1ccc(F)cc1 (configuration not stated) | -12.7% (inactive) | 
COc1ccc(-n2ncc3c2CC(C)(C)CC3NC(=O)CCc2c(C)noc2C)cc1 (configuration not stated) | -14.8% (inactive) | 
Cc1oc2c(c1C(=O)N1CCOCC1)C(=O)c1ccccc1C2=O |  | 2.59 µM (active)
CC1CCN(C(=O)C2CCN(S(=O)(=O)N3CCC4(CC3)OCCO4)CC2)CC1 | 9.32% (inactive) | 
COc1ccc(S(=O)(=O)N2CCN(c3ccc(F)cc3)CC2)cc1-c1noc(C)n1 | 7.73% (inactive) | 
CCn1c(COc2c(C)cccc2C)nnc1SCc1nc2ccccc2c(=O)[nH]1 | -29.2% (inactive) | 
Cc1cccc(C(=O)OCC(=O)Nc2sccc2C(N)=O)c1C | 6.25% (inactive) | 
COc1cccc(NC(=S)C(C#N)=C2N(C)c3ccccc3N2C)c1 | 2.93% (inactive) | 
COC(CNC(=O)Cn1ncc2ccsc2c1=O)OC | -2.79% (inactive) | 
CCCCCN(C(=O)CCC(=O)OCCOc1ccc(OC)cc1)c1c(N)n(CCCC)c(=O)[nH]c1=O | -25.6% (inactive) | 
Cn1c(=O)n(CCc2ccccc2)c(=O)c2c1nc1n2CCCN1c1ccccc1 | -21.7% (inactive) | 
c1ccc(CC2CCN(c3nc4ccccc4n4cnnc34)CC2)cc1 | -8.49% (inactive) | 
O=C(CCC1N=C2c3ccccc3N=C(SCc3ccccc3F)N2C1=O)NCCc1ccccc1 (configuration not stated) | -5.14% (inactive) | 
CCOC(=O)c1c(NC(=O)/C=C/c2ccco2)sc(C)c1C | -41.2% (inactive) | 
COc1cc2nc(N3CCCN(C)CC3)nc(NC3CC3)c2cc1OC |  | 7.94 µM (active)
CCc1ccc2c(c1)NC(=O)C2(C)Cc1ccc(OC(F)(F)F)cc1 (configuration not stated) |  | 20.6 µM (active)
